Composite z-score and composite Z-score data for 16 molecules are collected here from PubChem BioAssay.

One experiment concerns the target Albumin (Bos taurus) (UniProt P02769). The experiment is described as follows: compounds binding labelled BSA control protein – biochemical, small-molecule microarray, Alexa647 label, 635/667 nm fluorescence, artefact control for SMM control protein annotation, profiling panel (AID 1118).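 Further: score merges 667 nm emission intensity and signal-to-noise per printed compound spot.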 As to conditions: BSA-A647 binding, fluorescence 635 nm, higher = more signal.

Experiment [1] can be described thus: probe aXIP binding to arrayed compounds – biochemical, NeuroSMM set, 635/667 nm fluorescence, primary screen (AID 1119).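 Further: probe is the protein aXip251-270 applied at 1 µg/mL to compound-printed slides; binding of probe to printed compounds measured as 667 nm fluorescence plus signal to noise.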 As to conditions: small-molecule microarray, higher = more signal, called active from +8 up or from −8 down.
Experiment [2] can be described thus: probe aNOTCH3 binding on compound microarray – biochemical, small-molecule microarray, 635/667 nm fluorescence, primary screen (AID 1120).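 Further: probe is a biotin-tagged antibody raised against NOTCH3 rather than NOTCH3 protein; score merges spot fluorescence near 667 nm with spot signal to noise.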 As to conditions: higher = more signal.
The nature of experiment [3]: probe aNOTCH2 binding on compound microarray – biochemical, small-molecule microarray, 635/667 nm fluorescence, primary screen (AID 1121).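 Further: score merges feature fluorescence read at 667 nm with its signal to noise.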 As to conditions: higher = more signal.
The target of experiment [4] is Carbonic anhydrase 2 (Homo sapiens) (UniProt P00918). The experiment is described as follows: compounds binding carbonic anhydrase 2 – biochemical, small-molecule microarray, Alexa647-labelled CAII, profiling panel (AID 1122). As to conditions: CAII-A647 binding fluorescence, higher = more signal.
The nature of experiment [5]: COS7 lysate on small-molecule microarray, probe aHis, 635 nm (AID 1123).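 Further: z-score combines 667nm fluorescence intensity with signal-to-noise per printed compound spot.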 As to conditions: COS7 cell lysate, fluorescence, higher = more signal.
Experiment [6] can be described thus: probe aLAP1 signal on lysate-treated microarray – cell lysate, small-molecule microarray, COS7 lysate, primary screen (AID 1124).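 Further: lysate comes from COS7 cells expressing LAP1 and is applied at 0.3 µg/mL; score merges spot fluorescence near 667 nm with signal-to-noise over triplicate slides.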 As to conditions: probe aLAP1, fluorescence, higher = more signal.
A further experiment concerns Sam68 (KHDRBS1). In words: compounds binding KHDRBS1 protein – biochemical, small-molecule microarray, 635 nm fluorescence, primary screen (AID 1125).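 Further: score merges 667 nm channel intensity with signal to noise over triplicate slides.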 As to conditions: higher = more signal.
Experiment [7] relates to Chordin-like protein 2 (CHRDL2). The experiment is described as follows: compounds binding chordin-like 2 – biochemical, small-molecule microarray, 635 nm fluorescence, primary screen (AID 1126).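 Further: printed compound slides probed with Chrdl2 protein at 4 µg/mL for 1 h at 4 C; score merges 667 nm emission intensity with signal to noise over three replicate slides.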 As to conditions: fluorescence 635 nm, higher = more signal.
In experiment [8] the target is Concanavalin-A (Canavalia ensiformis) (UniProt P02866). In words: compounds binding concanavalin A lectin – biochemical, small-molecule microarray, Alexa647 label, 635 nm, artefact control for SMM control protein annotation, primary screen (AID 1127).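 Further: z combines 667 nm emission intensity with signal-to-noise across three replicate slides.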 As to conditions: ConA-A647 binding fluorescence, higher = more signal.
Chain of Concanavalin-A (Canavalia ensiformis) (P02866 whole entry, looked up): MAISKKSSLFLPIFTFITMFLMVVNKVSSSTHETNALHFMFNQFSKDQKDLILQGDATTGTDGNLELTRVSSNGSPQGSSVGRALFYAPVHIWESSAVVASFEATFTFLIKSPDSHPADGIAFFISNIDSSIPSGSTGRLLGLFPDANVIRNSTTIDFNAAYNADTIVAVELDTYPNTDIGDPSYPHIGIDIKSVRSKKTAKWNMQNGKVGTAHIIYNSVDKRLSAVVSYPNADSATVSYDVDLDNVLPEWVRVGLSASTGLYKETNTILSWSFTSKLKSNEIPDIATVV

Activity calls are given as the source filed them.

Chain of Albumin (Bos taurus) (P02769 whole entry, looked up): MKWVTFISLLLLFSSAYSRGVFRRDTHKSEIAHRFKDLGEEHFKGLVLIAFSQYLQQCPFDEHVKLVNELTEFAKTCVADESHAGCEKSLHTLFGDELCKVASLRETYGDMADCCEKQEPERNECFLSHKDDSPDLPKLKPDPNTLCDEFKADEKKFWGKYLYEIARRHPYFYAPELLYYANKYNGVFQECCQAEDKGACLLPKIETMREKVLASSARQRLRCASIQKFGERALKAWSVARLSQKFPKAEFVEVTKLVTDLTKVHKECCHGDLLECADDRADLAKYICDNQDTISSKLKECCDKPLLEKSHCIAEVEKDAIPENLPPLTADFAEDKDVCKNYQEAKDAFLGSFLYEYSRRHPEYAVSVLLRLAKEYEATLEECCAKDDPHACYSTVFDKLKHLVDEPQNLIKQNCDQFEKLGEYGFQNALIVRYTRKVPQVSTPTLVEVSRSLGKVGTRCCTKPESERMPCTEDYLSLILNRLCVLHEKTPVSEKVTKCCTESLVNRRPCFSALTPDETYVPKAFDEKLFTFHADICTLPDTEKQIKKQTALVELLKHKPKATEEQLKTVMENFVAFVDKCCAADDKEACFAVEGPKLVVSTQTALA

Turning to `CCCC[C@H]1OB(O)C[C@H]2C1=C(COc1ccccc1)C[C@H]1C(=O)N(C)C(=O)[C@H]12`, the composite z-score with Albumin (Bos taurus) is -0.137; in [2], -0.0046; in [3], -0.0596; in experiment [4], -0.0293; in experiment [5] it was 0.486; in experiment [6], 0.0594. Moreover, the composite z-score is -0.348 in the experiment on Sam68 (KHDRBS1), 0.497 in [7] and -0.271 in experiment [8]. For the same molecule, the composite Z-score in experiment [1] was -0.252 (inactive).

Take `CCN(CC)c1ccc(N2CC=CC34O[C@@H]5/C=C\CCC(C)OC(=O)C5[C@H]3C(=O)N(C(CO)C(C)C)[C@@H]4C2=O)cc1` (stereo not given in full): the composite z-score with Albumin (Bos taurus) is -0.451; in experiment [2] it was -0.222; in experiment [3], -0.175; in experiment [4] it was 0.894; in experiment [5], 0.595; in [6], -0.387. Besides, the composite z-score is 0.213 in the experiment with Sam68 (KHDRBS1), -0.263 in [7] and -1.77 in experiment [8]. For the same molecule, the composite Z-score in experiment [1] is 0.211 (inactive).

Turning to `C#CCN(Cc1ccccc1Br)C(/C=C/c1ccccc1)CO` (stereo not given), the composite z-score is -0.406 with Albumin (Bos taurus); -0.212 in [2]; -0.18 in experiment [3]; -0.22 in experiment [4]; -0.163 in experiment [5]; -0.146 in experiment [6]. Also, the composite z-score in the experiment with Sam68 (KHDRBS1) was -0.271; in [7] it was 0.188; in [8], -1.25. In addition, in experiment [1], the composite Z-score was -0.177 (inactive).

As to `O=C1OCCC=C[C@H]2OC34C=CCN(CCN5CCOCC5)C(=O)[C@H]3N(CCCCCCO)C(=O)[C@@H]4C12` (stereo not given in full), the composite z-score with Albumin (Bos taurus) is -0.274; in experiment [2], -0.274; in [3] it was -0.167; in experiment [4], 0.844; in experiment [5], 0.1; in experiment [6], 0.133. The values for the composite z-score (in the experiment on Sam68 (KHDRBS1); in experiment [7]; in experiment [8]) were -0.614, -0.592 and 0.0309, respectively. For the same molecule, the composite Z-score in experiment [1] was 1 (inactive).

As to `CCCC[C@@H]1C[C@H]1[C@@H](NC(=O)c1ccco1)c1ccc(Cl)cc1`, the composite z-score with Albumin (Bos taurus) was 0.796; in experiment [2], 0.193; in [3], -0.0164; in experiment [4] it was 0.637; in experiment [5] it was 1.99; in experiment [6], 0.65. The composite z-score is 1.33 with Sam68 (KHDRBS1), -0.414 in experiment [7] and 1.07 in experiment [8]. In addition, the composite Z-score in [1] is -0.0717 (inactive).

As for `CCOC(=O)C1=CCC(c2ccc(C)cc2)N(S(=O)(=O)c2ccc(C)cc2)C1` (stereo not given), the composite z-score with Albumin (Bos taurus) was 0.0328; in experiment [2], 0.037; in experiment [3] it was -0.146; in experiment [4], 0.251; in [5], 1.43; in [6], -0.347. Further, the composite z-score was 0.747 in the experiment with Sam68 (KHDRBS1), 0.137 in experiment [7] and 0.995 in experiment [8]. The composite Z-score in experiment [1] is 0.798 (inactive).

For `CC1CC/C=C\[C@H]2OC34C=CCN(C(C)(C)C)C(=O)[C@H]3N(CCCCCCO)C(=O)[C@@H]4C2C(=O)O1` (stereo not given in full), the composite z-score is -0.805 with Albumin (Bos taurus); -0.295 in experiment [2]; -0.114 in experiment [3]; 0.932 in experiment [4]; 0.178 in [5]; 0.843 in [6]. Moreover, the results for the composite z-score (in the experiment with Sam68 (KHDRBS1); in [7]; in experiment [8]) were -0.281, -1.07 and -0.239, respectively. Also, the composite Z-score in [1] was -0.358 (inactive).

On to `CC(C)[C@@H](CO)NC(=O)[C@H]1[C@@H](c2ccccc2)N(c2ccccc2)O[C@@H]1C`, for which the composite z-score was 0.595 with Albumin (Bos taurus); -0.0573 in [2]; -0.162 in experiment [3]; 0.459 in experiment [4]; 0.46 in experiment [5]; 0.145 in experiment [6]. The results for the composite z-score (in the experiment with Sam68 (KHDRBS1); in experiment [7]; in experiment [8]) were -0.238, 0.207 and -0.271, respectively. For the same molecule, the composite Z-score in experiment [1] is 0.365 (inactive).

With `CN1C(=O)C2C=CC(C(O)c3ccccc3)N(Nc3ccccc3)C2C1=O` (stereo not given), the composite z-score was 0.761 with Albumin (Bos taurus); -0.128 in experiment [2]; -0.0543 in experiment [3]; 0.78 in experiment [4]; 2.45 in experiment [5]; 0.119 in experiment [6]. For the same molecule, the composite z-score in the experiment on Sam68 (KHDRBS1) is -0.0508; in [7], -1.02; in [8] it was 0.142. Further, the composite Z-score in [1] is 0.131 (inactive).

In the case of `COc1ccc(C(O)C2C=CC3C(=O)N(c4ccccc4)C(=O)C3N2Nc2ccccc2F)cc1OCc1ccccc1` (stereo not given), the composite z-score in the experiment with Albumin (Bos taurus) is 1.01; in [2], 0.837; in experiment [3], 0.114; in [4], 0.51; in experiment [5], 2.04; in experiment [6], -0.0892. The composite z-score was 1.31 in the experiment with Sam68 (KHDRBS1), -0.175 in [7] and 1.13 in [8]. For the same molecule, the composite Z-score in experiment [1] was 1.22 (inactive).

For the molecule `[N-]=[N+]=Nc1ccccc1C[C@]1(C(N)=O)N=C(c2ccc(OCCCO)cc2)O[C@H]1c1ccccc1`, the composite z-score in the experiment with Albumin (Bos taurus) is 0.989; in [2] it was 0.0556; in experiment [3], -0.106; in experiment [4], 0.662; in experiment [5], 2.59; in experiment [6], 0.386. The figures for the composite z-score (with Sam68 (KHDRBS1); in [7]; in experiment [8]) were 0.974, -1.18 and 0.6, respectively. Also, the composite Z-score in experiment [1] was 0.364 (inactive).

Turning to `COC(=O)[C@@]1(Cc2ccccc2)[C@H]2c3cc(C(=O)N4CCCC4)n(Cc4cccc5ccccc45)c3C[C@H]2CN1C(=O)c1ccccc1`, the composite z-score with Albumin (Bos taurus) is 0.942; in experiment [2], 1.44; in experiment [3] it was 0.707; in experiment [4] it was 0.741; in [5], 1.54; in [6], 0.539. Moreover, the composite z-score is 0.621 in the experiment on Sam68 (KHDRBS1), -0.975 in experiment [7] and 0.308 in [8]. Besides, in experiment [1], the composite Z-score was 0.304 (inactive).

Turning to `CCOC(=O)C=Cc1cc([N+](=O)[O-])ccc1O`, the composite z-score in the experiment with Albumin (Bos taurus) was -0.307; in [2], 0.0209; in experiment [3], -0.0162; in experiment [4], 0.802; in experiment [5] it was 0.751; in experiment [6], 0.422. The composite z-score with Sam68 (KHDRBS1) was 0.471; in experiment [7], -1.26; in [8] it was -0.0123. Besides, the composite Z-score in [1] was -0.26 (inactive).

As for `CCCCCN1CC=CC23O[C@@H]4/C=C\CCCOC(=O)C4[C@H]2C(=O)N(CCCO)[C@@H]3C1=O` (stereo not given in full), the composite z-score with Albumin (Bos taurus) was 0.433; in [2], -0.095; in experiment [3], -0.104; in experiment [4], 0.689; in [5], 1.82; in [6], 1.04. Besides, the composite z-score is 0.798 in the experiment with Sam68 (KHDRBS1), -0.343 in experiment [7] and 0.256 in experiment [8]. For the same molecule, the composite Z-score in [1] is -0.0981 (inactive).

Regarding `COCCOC(=O)N1C(=O)[C@@]2(c3cc(C#Cc4ccc(OC)cc4)ccc31)[C@H](C(=O)N1CCCCCCC1)[C@H]1C(=O)O[C@H](c3ccccc3)[C@H](c3ccccc3)N1[C@@H]2c1ccc(OCCO)cc1`, the composite z-score was -1.25 in the experiment with Albumin (Bos taurus); 0.872 in experiment [2]; 0.711 in [3]; 0.712 in experiment [4]; 1.49 in [5]; 0.913 in [6]. For the same molecule, the composite z-score with Sam68 (KHDRBS1) turned out to be 1.3; in experiment [7] it was 1.48; in experiment [8], 0.987. Besides, the composite Z-score in [1] was 3.51 (inactive).

`C=CCOC(=O)[C@H]1[C@@H]2C(=O)O[C@@H](c3ccccc3)[C@@H](c3ccccc3)N2[C@@H](c2ccc(OCCOC(=O)[C@H]3C[C@H]4C(=O)N[C@@H](CC(C)C)C(=O)N4[C@H]3c3ccc(O)cc3)cc2)[C@]12C(=O)Nc1ccc(I)cc12`: the composite z-score with Albumin (Bos taurus) is -0.262; in [2], 0.17; in [3] it was -0.117; in experiment [4] it was 0.597; in experiment [5] it was 1.77; in experiment [6] it was 0.818. Besides, the composite z-score came out at 1.28 in the experiment with Sam68 (KHDRBS1), 1.37 in experiment [7] and 1.16 in experiment [8]. Further, the composite Z-score in [1] is 0.672 (inactive).
